Screens as filed in PubChem.
Sfp PPTase inh – inhibitors of Bacillus subtilis Sfp phosphopantetheinyl transferase | Q9F4F7 | Biochemical Sfp PPTase activity, qHTS | Potency, µM, for inactives: largest response in the series, negative = inhibition, hits mostly inhibitors | 3.5% of 310,000 active;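 also: the enzyme is Sfp with the accession as filed and its product quenches rhodamine fluorescence; 0% = enzyme reaction without inhibitor and -100% = no enzyme wells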
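Compounds were incubated with enzyme (final 15 nM) for 15 min at room temperature before substrate addition started the reaction. Fluorescence at 525 nm excitation, 598 nm emission was recorded immediately and after 30 minutes.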
GLS inhibitor – glutaminase GLS (human) inhibition; Potency, µM (highest dose often 45.5 µM), for the others: at the highest dose activity change, negative = inhibition, hits mostly inhibitors; GLS enzymatic activity, qHTS titration; AID 624170; 0.21% of 410,000 active
Target sequence (O94925 whole entry, looked up): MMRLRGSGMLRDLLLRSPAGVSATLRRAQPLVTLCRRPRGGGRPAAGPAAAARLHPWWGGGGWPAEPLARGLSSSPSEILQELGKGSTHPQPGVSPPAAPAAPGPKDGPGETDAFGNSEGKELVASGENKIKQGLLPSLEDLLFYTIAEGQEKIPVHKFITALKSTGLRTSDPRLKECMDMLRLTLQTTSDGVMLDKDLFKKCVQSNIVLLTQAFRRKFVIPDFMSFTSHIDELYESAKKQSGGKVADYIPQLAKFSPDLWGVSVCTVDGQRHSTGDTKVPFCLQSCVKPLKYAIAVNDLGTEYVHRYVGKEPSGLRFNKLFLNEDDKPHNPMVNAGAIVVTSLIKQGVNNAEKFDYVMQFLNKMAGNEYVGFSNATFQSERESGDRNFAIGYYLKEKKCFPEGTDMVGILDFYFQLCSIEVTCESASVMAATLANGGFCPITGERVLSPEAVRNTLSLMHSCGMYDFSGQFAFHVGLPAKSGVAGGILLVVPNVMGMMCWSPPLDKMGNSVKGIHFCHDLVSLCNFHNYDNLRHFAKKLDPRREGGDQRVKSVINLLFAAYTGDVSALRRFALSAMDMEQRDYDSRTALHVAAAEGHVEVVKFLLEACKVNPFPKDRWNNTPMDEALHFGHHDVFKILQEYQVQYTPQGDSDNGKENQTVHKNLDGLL
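Coupled fluorescence readout: glutamate oxidase/HRP/Amplex Red detect glutamate formed by hKGA from L-glutamine (1 mM solution added). Buffer 45 mM KH2PO4 pH 8.2, 0.02% Tween-20; reads at t0 and 30 min RT.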
KAT2A inh – blocks human GCN5L2 histone acetyltransferase; Q92830; GCN5L2 HAT assay, ThioGlo1 CoA-SH fluorescence; Potency, µM (top dose mostly 58.9 µM), inactives show at the highest dose activity change, negative = inhibition, usual class: inhibitors; 0.21% of 390,000 active; AID 504327
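Compounds, pin-transferred from DMSO stocks, meet 20nM GCN5L2 for 15 min before the reaction begins with H3(1-25) peptide (75uM) and acetyl-CoA (70uM). Thiol-reactive ThioGlo1 reports CoA release over 20 min at room temperature.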
TrxR1 inh – inhibitors of rat thioredoxin reductase 1; O89049; recombinant rTrxR1, NADPH fluorescence consumption, selenite substrate; Potency, µM (top dose mostly 114 µM), for the others: at the highest dose activity change, negative = inhibition, actives largely listed as inhibitors; 1% of 390,000 active; AID 588453; also: nearly all actives have a fitted effect of over 65% in size
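Rat TrxR1 (90 nM in the dispensed reagent) was pre-reduced with 400 uM NADPH for 5 min at room temperature, then incubated with compound for 15 min. After 400 uM selenite was added, NADPH fluorescence (Ex 340/Em 450 nm) was followed for 8 min.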
TrxR1 substrate – is turned over as a substrate by rat TrxR1; purified TrxR1 substrate turnover, NADPH consumption readout; Potency, µM (series often up to 114 µM), for inactives: at the highest dose activity change, negative = substrate turnover; 0.01% of 390,000 active; also: nearly all actives have a fitted effect of over 50% in size
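Rat TrxR1, dispensed at 90 nM, was prereduced with 400 uM NADPH (final) for 5 min at ~22 deg C, then incubated with compound 15 min before 400 uM selenite. A first-read NADPH fluorescence drop versus no-compound background flagged substrates.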
VDR inhibitor – inhibitors of human vitamin D receptor. P11473. VDR-SRC2-3 peptide fluorescence polarization, 2 h. AID 504847. Potency, µM, for inactives: max response, negative = inhibition, most hits filed as inhibitors. 0.93% of 400,000 active
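Inhibition of the VDR/SRC2-3 peptide interaction is quantified by fluorescence polarization. Compounds (23 nl, pintool) incubate with the reagents for 2 hours at ambient room temperature.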
An asterisk follows results filed as active; ? = inconclusive; nt = no result shown; ! = not active in a repeat; [ ] = another dose, or the depositor's remark. Sampled rows, rich in hits. Any-hit rate of the full collection: about 3.8%. Calls follow the shape of the dose curve; as a rule, active = well fitted curve in the direction sought with a large enough effect; inconclusive = small, poorly fitted or top-dose-only effect, or another doubt; inactive = no such curve, though single readings can be large; an effect the other way counts as inactive or inconclusive. Unless noted, % is scaled to controls: 0 for no effect and ±100 for the full control effect; potency is read from the fitted curve at half-maximal effect.

SMILES	Sfp PPTase inh	GLS inhibitor	KAT2A inh	TrxR1 inh	TrxR1 substrate	VDR inhibitor
OCC1OC(n2cnc3c(Cl)ncnc32)C(O)C1O (configuration not stated)	32%	nt	0%	nt	nt	8%
COc1ccc(Br)cc1CNCCc1ccc2c(c1)OCO2	nt	2%	nt	10%[57.1 µM]	-3%	2%
CCCOc1ccc(C(=O)NC(=S)N2C[C@H]3C[C@H](C2)c2cccc(=O)n2C3)cc1	45µM*	26%	-23%	-7%	2%	-18%
COc1ccc(CCN)cc1O	29%	92%	nt	2%	2%	-9%
CC(=NCc1ccco1)c1c(O)n(-c2ccccc2C)c(=O)[nH]c1=O	6%	5%	-2%	?	1%[57.1 µM]	-4%
O=C(O)C12C3CCCC1C32c1ccccc1 (configuration not stated)	22%	11%	-4%	-6%[57.1 µM]	3%[57.1 µM]	-8%
O=C1CCN(C(=O)Cc2ccccc2[N+](=O)[O-])CC1	7%	-2%	-4%	11%	3%	3%
Cc1ccc(-c2nc3ccccc3c(=O)n2-c2cc(C)ccn2)cc1	7%	-2%	-5%	14%	0%	1%
COc1ccc(CN2Cc3cc(N4CCOCC4)ccc3-n3nncc3C2)cc1	nt	22%	nt	nt	nt	nt
CCCC(C)CC1(CCO)C(=O)NC(=S)NC1=O (configuration not stated)	nt	6%	nt	-3%[2.29 µM]	8%[57.1 µM]	-1%
Cc1ccc(N2C(=O)/C(=C/N3CCN(C(=O)c4ccco4)CC3)C(=O)NC2=S)cc1C	45µM*	-2%	32%	-33%	-10%	-11%
O=C1c2ccccc2-n2nnc(-c3ccccc3)c2C2c3cc(Br)ccc3CCN12 (configuration not stated)	nt	-10%	nt	nt	nt	nt
FC(F)(F)c1cccc(-n2nnnc2C2(N3CCOCC3)CCCCC2)c1	19%	5%	-10%	-1%[57.1 µM]	-7%	1%
COc1ccc(/C=C2/C(=O)NC(=O)N(c3ccccc3)C2=O)cc1CN1C(=O)c2ccccc2C1=O	50µM*	-5%	-25%	25µM*	3%	79µM*
CC(C)C[C@H](NC(=O)[C@H](Cc1ccccc1)NC(=O)CNC(=O)[C@H](C)NC(=O)[C@@H](N)Cc1ccc(O)cc1)C(=O)O	4%	nt	7%	nt	nt	-4%
C=CCOc1ccc(CC2C(=O)N(C)C(=O)N(C)C2=O)cc1	-15%	-6%	-13%	3%[57.1 µM]	-3%	-10%
Cc1cccc2c3c(ccc12)C1=C(C(=O)C3=O)[C@@H](C)CO1	-7%	nt	-8%	nt	nt	20µM*
COCc1c(CN)cnc(C)c1N	6%	2%	-6%	16%	10%	20%
COC(=O)c1c(C)n(Cc2ccccc2)c2ccc(O)cc12	50µM*	-13%	-2%	4%	-3%	-2%
CCOC(=O)CC(SP(=S)(OC)OC)C(=O)OCC (configuration not stated)	40µM*	9%	?	nt	nt	28µM*
O=C(Nc1cccc(C(=O)Nc2cc(C(=O)Nc3ccc([S+](=O)([O-])[O-])c4cc([S+](=O)([O-])[O-])cc(SOOO)c34)ccc2F)c1)Nc1cccc(C(=O)Nc2cc(C(=O)Nc3ccc([S+](=O)([O-])[O-])c4cc([S+](=O)([O-])[O-])cc([S+](=O)([O-])[O-])c34)ccc2F)c1	?	nt	-23%	nt	nt	40µM*
Cc1ccc(OCC(=O)N2CCN(Cc3ccc([N+](=O)[O-])cc3)CC2)cc1	89µM*	3%	-14%	8%	-7%	-18%
ClC1=C(Cl)C2(Cl)C3C4CC(C5OC45)C3C1(Cl)C2(Cl)Cl (configuration not stated)	8%	1%	0%	nt	nt	?
O=C(O)Cc1cccnc1C(=O)O	16µM*	nt	-3%	nt	nt	-4%
CN1C[C@@H](C(=O)N[C@@]2(C)O[C@]3(O)C4CCCN4C(=O)[C@@H](Cc4ccccc4)N3C2=O)C=C2c3cccc4[nH]cc(c34)C[C@@H]21 (some centres not stated)	-31%	nt	?	nt	nt	14µM*
SMILES	Sfp PPTase inh	GLS inhibitor	KAT2A inh	TrxR1 inh	TrxR1 substrate	VDR inhibitor
Cn1c(O)c(C(c2ccncc2)c2c(O)n(C)c(=S)n(C)c2=O)c(=O)n(C)c1=S	14%	29%	-13%	7.9µM*	-9%	?
O=[N+]([O-])c1ccc2nc(N3CCNCC3)ccc2c1	?	-8%	-13%	79µM*!	5%[57.1 µM]	-2%
Cc1ccc(-c2n[nH]c(=S)n2-c2ccccc2)cc1	79µM*	-17%	0%	?	-6%[57.1 µM]	6%
CN1CCC(N(C)c2nc(-c3ccccc3)nc3ccccc23)CC1	5%	1%	0%	-2%	6%	5%
COc1ccc(C2NCc3ccccc3-n3cccc32)cc1 (configuration not stated)	-6%	6%	1%	14%	2%	-5%
CCCSP(=S)(OCC)Oc1ccc(Cl)cc1Cl (configuration not stated)	?	nt	-19%	nt	nt	7.1µM*
CNCCc1cnc[nH]1	-15%	nt	47%	nt	nt	-6%
O=C1NC(=O)N(Cc2ccccc2)C(=O)/C1=C/c1cnn(-c2ccccc2)c1	-20%	nt	-6%	nt	nt	nt
CCOP(=O)(OCC)c1ccc(O)cc1	21%	4%	-3%	0%	-2%	7%
CC/C(=C(\c1ccc(O)cc1)c1ccc(OCCN(C)C)cc1)c1ccccc1	40µM*	8%	-3%	21%	8%	-1%
CC(=O)OC1CC(OC(C)=O)[C@]2(C)C(CC(OC(C)=O)[C@]3(C)C2CC[C@@]2(C)C(c4ccoc4)C(=O)C4O[C@]432)C1(C)C (some centres not stated)	17%	nt	-15%	nt	nt	-4%
CCCOC(=O)c1c(N)n(Cc2cccs2)c2nc3ccccc3nc12	4%	-1%	-18%	181%	183%	-25%
Cc1ccc2nc(C)n(-c3ccc(F)cc3)c(=O)c2c1	-10%	4%	-1%	19%[57.1 µM]	1%[57.1 µM]	-17%
O=C1NC(=O)[C@]2(Cc3ccccc3N3CCN(c4ccccc4)CC32)C(=O)N1Cc1ccccc1 (some centres not stated)	-20%	6%	-16%	?	-14%	?
Cc1ccc(-c2nc3ccc(Cl)cc3n2OC(=O)N(C)C)cc1	15%	-2%	6%	-2%[57.1 µM]	9%[57.1 µM]	11%
O=C(c1ccco1)N1CCN(C(=O)c2ccc(COc3ccc(Cl)cc3Cl)o2)CC1	nt	15%	nt	7.1µM*	-3%[57.1 µM]	-7%
C[CH2][Hg][S]c1ccccc1C(=O)O	16µM*	?	?	?	8%	79µM*
